Only a selection was taken, and hits are over-represented in it overall.
CD40 NFkB inh: CD40 pathway inhibition in BL2 cells; 83,000 tested, 0.94% active; BL2 NF-kB luciferase reporter, CD40L-induced, 4 h; inhibition, % at 10 µM;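 active = mean inhibition of at least 50% with a set share of replicates also reaching that level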;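 also: 0% = neutral control wells and 100% = IKK inhibitor VII at 50 µM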
Starred values were filed as active, the others as inactive; + = active, no number; ! = not active in a repeat; [ ] = another dose, or the depositor's remark.

SMILES | CD40 NFkB inh
CCc1csc(N2[C@H](C#N)[C@H](c3ccccc3C3=CCCC3)[C@H]2CO)n1 | 1[25 µM]
CN(C)Cc1csc(NC(=O)Nc2cccc(Cl)c2)n1 | -13
O=C(Nc1ccc2c(c1)OCO2)N[C@H]1CC[C@@H](CCNC(=O)C2CCCC2)O[C@@H]1CO | -5
CC(=NNC(=S)N1CC2CCC(CC2)C1)c1cnccn1 | 26
C[C@@H]1CCCCO[C@@H](CN(C)Cc2ccc(Cl)c(Cl)c2)[C@@H](C)CN([C@@H](C)CO)C(=O)c2cc(NS(=O)(=O)c3cccs3)ccc2O1 | 35[25 µM]
Nc1nc2ccccc2n1/N=C/c1ccc2c(c1)OCO2 | -83
C[C@@H]1CN([C@@H](C)CO)C(=O)c2cccc(NC(=O)Nc3ccc(F)cc3)c2O[C@H]1CN(C)S(=O)(=O)c1ccc(Cl)cc1 | -9[25 µM]
C=C(CN(C)C)C(=O)c1cc(C)ccc1C | 91*
CCCNC(=O)N1CC2(CCN(C(=O)Nc3cccc(F)c3)CC2)c2c(n(C)c3cc(OC)ccc23)[C@H]1CO | 17[25 µM]
N#C[C@@H]1[C@@H](c2ccc(C3=CCCCC3)cc2)[C@@H](CO)N1C(=O)NC1CCCCC1 | -11
CC(=O)N(C)C[C@H]1Oc2ccc(N(C)C)cc2C(=O)N(C)C[C@@H]1C | 12
CCCNC(=O)[C@@H]1[C@@H](CO)[C@@H]2Cn3c(cccc3=O)[C@H]1N2Cc1cccc(Cl)c1 | 1[25 µM]
CCCC#Cc1ccc([C@H]2[C@@H](CO)N(C(C)=O)[C@H]2CN(C)C(=O)C2CC2)cc1 | 1[25 µM]
CCCC(=O)Nc1ccc2c(c1)C(=O)N(C)C[C@@H](OC)[C@H](C)CN(Cc1ccc(F)cc1)[C@H](C)CO2 | 3[25 µM]
CC(=O)Nc1ccc2c(c1)CC(=O)N(C)C[C@@H](C)[C@@H](CN(C)C(=O)OC(C)(C)C)O2 | 5
O=C(Nc1cccc(S(=O)(=O)N2CCCCC2)c1)c1cccs1 | 8
Cc1ccc(NC(=O)CNC(=O)c2ccc(Oc3ccccc3)cc2)nc1 | -20
C=CC[n+]1c(/C=C2\C=Cc3cc(C)ccc3N2CC)ccc2ccccc21 | 65*
N#Cc1cccc(-c2ccc(C3[C@H]4CNC[C@@H]3N4Cc3ccc4c(c3)OCO4)cc2)c1 (some centres undefined) | 74*!
C[C@H]1CN([C@@H](C)CO)C(=O)CCCn2cc(nn2)CO[C@H]1CN(C)Cc1ccc(Oc2ccccc2)cc1 | 4
C[C@H](CO)N1C[C@H](C)[C@@H](CN(C)C(=O)CCCN(C)C)OCCCC[C@H](C)Oc2ccc(NC(=O)Nc3ccc4c(c3)OCO4)cc2C1=O | -9[25 µM]
O=C(Nc1ccccc1F)N[C@@H]1CC[C@@H](CCNC(=O)C2CCCC2)O[C@@H]1CO | 1
COc1ccc(S(=O)(=O)Nc2ccc3c(c2)C(=O)N([C@H](C)CO)C[C@H](C)[C@H](CN(C)Cc2ccc(C(F)(F)F)cc2)OCCCC[C@@H](C)O3)cc1 | 30[25 µM]
C/C=C/c1ccc([C@@H]2[C@@H](CO)N(C(=O)C3CC3)[C@H]2CN(C)C(=O)CC2CC2)cc1 | 8
COCCNC(=O)C[C@@H]1CC[C@H]2[C@@H](COC[C@H](O)CN2C(=O)c2cc(Cl)cc(Cl)c2)O1 | -18[25 µM]
SMILES | CD40 NFkB inh
C/C=C/c1ccc([C@@H]2[C@@H](CN(C)S(C)(=O)=O)N(C(C)=O)[C@H]2CO)cc1 | 5
Cc1ccc(-n2ncc3c(N4CCN(c5ccccc5)CC4)ncnc32)c(C)c1 | 15
C[C@@H]1CCCCO[C@@H](CN(C)CC2CCCCC2)[C@@H](C)CN([C@H](C)CO)C(=O)c2cc(NC(=O)Nc3ccc(C(F)(F)F)cc3)ccc2O1 | 5[25 µM]
N#C[C@@H]1N[C@H](CO)[C@H]1c1ccc(C#CC2CCCC2)cc1 | 13
c1ccc(OCCSc2nnc3sc4ccccc4n23)cc1 | 87*
CC(C)NC(=O)N1[C@@H]2CN(CC(F)(F)F)C[C@H]1C2c1ccc(Br)cc1 (some centres undefined) | 8
COc1cccc(CN2[C@@H](CO)[C@@H]3c4ccccc4N(C(=O)CC(F)(F)F)C[C@@H]32)c1 | -7[25 µM]
COc1ccc(C(=O)OCC(=O)Nc2ccc(OC)c(S(=O)(=O)N3CCCCC3)c2)cc1[N+](=O)[O-] | 5
CC12C(=O)OC(=O)C1(C)C1CCC2O1 (centres undefined) | 74*[25 µM]
C[C@H](NC(=O)C[C@H]1C=C[C@@H](NC(=O)c2cccnc2)[C@H](CO)O1)c1ccccc1 | 4[25 µM]
C[C@@H]1CN(C)C(=O)c2cc(N)ccc2O[C@H]1CN(C)C(=O)OC(C)(C)C | 0
CC(=O)Oc1ccccc1C(=O)C=Cc1cccc([N+](=O)[O-])c1 | 89*
O=C(COc1ccc2c(c1)OCO2)Nc1ccc(Cl)cn1 | -71
CN1CCN(C(=O)C[C@@H]2CC[C@H]3[C@H](COc4ccc(NC(=O)C5CCC5)cc4C(=O)N3C)O2)CC1 | -3
CC(C)COC(=O)N(C)C[C@@H]1OCc2cn(nn2)CCCC(=O)N([C@H](C)CO)C[C@H]1C | 0[25 µM]
O=C1N=C(N2CCOCC2)S/C1=C/c1ccc(-c2ccc(F)cc2)o1 | -14
C[C@@H]1CCCCO[C@H](CN(C)CC2CCCCC2)[C@H](C)CN([C@@H](C)CO)C(=O)c2cc(NC(=O)Nc3ccc(C(F)(F)F)cc3)ccc2O1 | 55*[25 µM]
S=C(NCc1ccc(Cl)cc1)N1CCN(c2ccccn2)CC1 | 6
CCCNC(=O)N1[C@@H](C#N)[C@@H](c2ccc(-c3cccnc3)cc2)[C@@H]1CO | 6[25 µM]
C[C@H]1CN(C)C(=O)c2cccnc2O[C@@H]1CN(C)S(C)(=O)=O | 10
COc1ccc(OC)c2c(=S)c3ccccc3[nH]c12 | +[25 µM]
CC(=O)N(C)C[C@H]1Oc2c(NC(=O)NC(C)C)cccc2C(=O)N(C)C[C@@H]1C | -2
O=C(Nc1ccc(F)cc1)N1CCC(c2nc3c(nnn3Cc3cccc(Cl)c3)c(=O)[nH]2)CC1 | 69*

Compound activity as filed in PubChem.
